Bioassay records (PubChem)
MITF act: activators of MITF-driven TRPM1 promoter activity in SK-MEL-5 cells; SK-MEL-5 TRPM1-promoter luciferase, 24 h; % of positive control, neutral wells = 0; activation, % at 12.5 µM; 300,000 compounds, 0.75% hits;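 active means mean activation of at least 80% with every replicate also reaching 80%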;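 further: 0% = neutral control wells and 100% = parthenolide positive control wells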
TROY signal inh: TROY signaling inhibition | Q293 LMP1-TROYcd NF-kB luciferase reporter, 4 h | inhibition, % at 10 µM | 360,000 compounds, 0.98% hits | AID 1347056;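 active means compounds whose plate-normalised and pattern-corrected inhibition of the luciferase reporter signal at the single screening dose is 50% or more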
LGR2 inh: Drosophila LGR2 receptor signaling inhibition | HEK293 LGR2, CRE-luciferase, bursicon-stimulated, 4 h | inhibition, % at 9.99 µM | 380,000 compounds, 0.35% hits;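 active means drop in luminescence signal, shown as inhibition above about 50% in the replicate tests, limit read from the data, passing the limit was not always enough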;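 further: agonist challenge used bursicon conditioned medium at about half maximal strength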
TWEAK Fn14 block: TWEAK-Fn14 signaling inhibition. 360,000 compounds, 2% hits. inhibition, % at 10 µM. TWEAK-stimulated Fn14 reporter cells, luciferase luminescence, 8 h; in the data active means inhibition above about 50%
LMP1 NFkB inh: inhibitors of Epstein-Barr LMP1-induced NF-kappaB reporter. LMP1-induced NF-kappaB luciferase reporter cells, luminescence. inhibition, % at 12.5 µM. 350,000 compounds, 0.69% hits; in the data active means inhibition above about 41%;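 further: 0% = neutral control wells and 100% = reference inhibitor control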
MITF TRPM1 inh: inhibitors of MITF-driven TRPM1 promoter in melanoma cells | SK-MEL-5 TRPM1 promoter luciferase, 24 h | inhibition, % at 12.5 µM | 330,000 compounds, 0.83% hits;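 active means mean inhibition across replicates of 60% or more, whatever share of single replicates reaches that level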
The depositor's hits bear a star; ? = inconclusive; · = not tested or not shown. The list is not random: actives were taken first. Their share in the collection is about 3%.

SMILES	MITF act	TROY signal inh	LGR2 inh	TWEAK Fn14 block	LMP1 NFkB inh	MITF TRPM1 inh
CCC(=O)N1CCN(c2ccc(Cl)cc2NC(=O)c2ccc([N+](=O)[O-])o2)CC1	-68	-5	-3	9	-23	67*
COc1cccc(-c2cc(C(=O)Nc3cccc(O)c3)no2)c1	17	44	79*	66*	-7	-17
COc1ccc(S(=O)(=O)N2CCCc3ccccc32)cc1[N+](=O)[O-]	-36	28	4	-3	2	36
COc1ccc2c3c(n(C)c2c1)[C@H](CO)N(C(=O)CC1CC1)CC31CN(Cc2ccccc2)C1	·	·	3	·	·	·
CCN(Cc1ccccc1)S(=O)(=O)c1ccc(C(=O)N2CCN(c3nc4ccccc4s3)CC2)cc1	-35	46	27	93*	39	38
Cc1ccc(S(=O)(=O)N(C)C[C@H]2Oc3c(NC(=O)Nc4ccc(F)cc4)cccc3C(=O)N([C@H](C)CO)C[C@@H]2C)cc1	·	·	-2	·	·	·
O=C(N/C(=C/c1ccccc1Cl)C(=O)N1CCOCC1)c1ccccc1	4	3	1	9	67*	-3
COc1ccc2c3c(n(C)c2c1)[C@H](CO)NCC31CN(C(=O)c2ccc(F)cc2)C1	·	·	-5	·	·	·
O=C(CC1CC1)N1CC2(C1)[C@H](c1ccccc1)[C@@H](CO)N2Cc1ccccc1	·	·	0	·	·	·
COc1cccc(C(=O)Nc2nnc(-c3cccs3)s2)c1	11	16	26	70*	-4	-10
O=C1c2ccccc2-c2onc3ccc(Oc4ccccc4)c1c23	-97	-7	37	56*	53*	97*
O=C(Nc1ccc2c(c1)OCCO2)c1ccco1	-2	38	8	61*	23	5
CCCN1C[C@H](C)[C@H](OC)CN(C)C(=O)c2ccc(NC(=O)C3CCOCC3)cc2OC[C@@H]1C	·	·	2	·	·	·
Cc1ccc(-n2nc3c(N4CCC(C(=O)NCc5ccccc5C)CC4)nnc(C)c3c2C)cc1	-94	12	·	-16	2	94*
Cc1cccc(-c2ccc([C@@H]3[C@@H](CO)N4CCCCN(S(=O)(=O)c5cn(C)cn5)C[C@@H]34)cc2)c1	·	·	-4	·	·	·
CCOc1ccc2c(C)c(Cl)c(=O)oc2c1	2	-18	·	-12	64*	2
O=C(CCCSc1nc2ccccc2s1)NCc1ccc2c(c1)OCO2	-19	-75	-15	-10	-8	18
O=[N+]([O-])c1c(Nc2ccccn2)cc(Cl)c2nonc12	·	-1	·	20	54*	76*
Cc1csc(CNc2ncnc3ccc(-c4ccoc4)cc23)c1	8	54*	?	90*	38	-11
C[C@H]1CN([C@@H](C)CO)C(=O)c2cccc(NS(=O)(=O)c3ccc(Cl)cc3)c2O[C@@H]1CN(C)C(=O)Nc1ccccc1	·	·	-22	·	·	·
O=C(Nc1ccc(Cl)cc1)N[C@@H]1CC[C@@H](CCn2cc(C3(O)CCCC3)nn2)O[C@@H]1CO	·	·	9	·	·	·
CCCCNC(=O)c1ccc(NC(=O)C2CCCO2)cc1 (centres undefined)	2	1	·	3	-4	-1
Cc1ccc(C(=O)Oc2cc(C)n(C)c(=O)c2)cc1	-11	41	·	54*	5	10
Cc1c(NC(=O)/C(=C\c2ccccc2)NC(=O)c2ccccc2)c(=O)n(-c2ccccc2)n1C	·	-9	·	94*	0	3
O=C(NCC1CC1)[C@H]1[C@H](CO)[C@H]2Cn3c(ccc(-c4cccnc4)c3=O)[C@@H]1N2Cc1nccs1	·	·	0	·	·	·
SMILES	MITF act	TROY signal inh	LGR2 inh	TWEAK Fn14 block	LMP1 NFkB inh	MITF TRPM1 inh
Cc1nc(N2CCN(C(=O)COc3ccccc3)CC2)c2c(C)c(C)sc2n1	-38	39	·	50*	8	26
CCN1[C@@H]2Cn3c(ccc(C4=CCCC4)c3=O)[C@H]1[C@@H](C(=O)NC1CCCC1)[C@@H]2CO	·	·	-4	·	·	·
Oc1c(N=Nc2ccccn2)ccc2ccccc12	·	20	·	80*	48*	49
CCn1c2ccccc2c2cc(CNCc3ccc(OC)cc3OC)ccc21	-16	38	102*	26	10	22
COc1cccc(-c2ccc3ncnc(NCc4cc(C)cs4)c3c2)c1	1	42	17	77*	33	-1
COc1ccc(Cl)cc1NC(=O)CN(C)CC(=O)NCc1cccs1	·	-16	-10	-13	-4	·
Cc1ccc(NC(=O)CCC(=O)N/N=C/c2ccc([N+](=O)[O-])o2)cc1C	-78	5	0	-12	-4	79*
COC(=O)[C@]12CCCCC=C1N(CCc1ccc(OC)c(OC)c1)C(=O)[C@H](CC(=O)NCc1cccc3ccccc13)C2	·	·	27	·	·	·
COc1cccc(C(=O)NC(=S)Nn2cnnc2)c1OC	1	4	20	57*	3	-2
c1ccc(-c2noc(-c3ccco3)n2)nc1	23	-16	·	53*	4	-19
O=C(N/N=C/c1ccc(O)cc1)c1[nH]c2ccc(Br)cc2c1-c1ccccc1	-63	15	-9	45	15	63*
O=C(C1CCC1)N1CC(=O)N2[C@@H](CO)[C@@H](c3ccc(C4=CCCCC4)cc3)[C@@H]2C1	·	·	-7	·	·	·
COc1cc2c(C(=O)N3CCN(C)CC3)c(C)oc2cc1Br	4	15	·	11	-4	-7
CC(C)CN(C(=O)COC(=O)/C=C/c1ccc(Cl)c(Cl)c1)c1c(N)n(Cc2ccccc2)c(=O)[nH]c1=O	-99	-14	-6	19	10	100*
Cc1ccc(-c2nc(S(=O)(=O)c3ccc(C)cc3)c(N3CCOCC3)o2)cc1	·	14	-12	65*	-2	-18
COC(=O)CSc1nnc(-c2sc3ccccc3c2Cl)o1	0	35	·	64*	4	-3
CCOC(=O)c1ccc(NC(=O)c2ccc(C)c(S(=O)(=O)N3CCOCC3)c2)cc1	-68	73*	·	96*	19	69*
COCC(=O)Nc1ccc2c(c1)C(=O)N(C)C[C@@H](OC)[C@@H](C)CN(CCC(F)(F)F)[C@H](C)CO2	·	·	5	·	·	·
CC=Cc1ccc2n(c1=O)C[C@H]1[C@H](CO)[C@@H](C(=O)NCCC)[C@@H]2N1Cc1cccnc1 (mixture of isomers)	·	·	-5	·	·	·
CS(=O)(=O)N1CC2(C1)[C@@H](c1ccccc1)[C@H](CO)N2Cc1ccc(F)cc1	·	·	1	·	·	·
CO[C@@H]1CN(C)C(=O)c2cc(NC(=O)Cc3ccccc3)ccc2OC[C@H](C)NC[C@H]1C	·	·	18	·	·	·
COc1ccc(C2CC(=O)N(CC(=O)NCC3CCCO3)c3ccccc3S2)cc1 (centres undefined)	-2	52*	2	47	12	1
O=C(OCc1csc(-c2ccccc2)n1)c1ccc(O)cc1	98*	-55	-114	14	1	-98
CO[C@H]1CN(C)C(=O)c2cc(NC(=O)NC(C)C)ccc2OC[C@@H](C)N(C(=O)CC2CC2)C[C@@H]1C	·	·	10	·	·	·
